Holding throughout (test): DAPPL (digital affinity profiling via proximity ligation, sequencing); 10 mM Tris-HCl pH 7.5, 50 mM NaCl, 1 mM DTT, 4% glycerol, room temperature, 30 min; GST-TFs on glutathione beads, 16-mer random dsDNA library, 0.1% formaldehyde crosslink after washing; high values mean tight binding
In one assay the target is T1, FEV (Homo sapiens, UniProt Q99581 1-238).
T1 sequence: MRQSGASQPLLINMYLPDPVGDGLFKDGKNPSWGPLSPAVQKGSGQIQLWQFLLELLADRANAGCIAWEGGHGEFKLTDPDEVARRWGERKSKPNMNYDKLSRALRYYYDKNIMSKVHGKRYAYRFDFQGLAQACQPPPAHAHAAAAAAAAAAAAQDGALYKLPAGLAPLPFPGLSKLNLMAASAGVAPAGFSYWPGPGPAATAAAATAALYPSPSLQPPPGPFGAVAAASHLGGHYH
Conditions: protein: recombinant; tags: N-terminal GST; dsDNA, one strand shown. The method, boiled down: (§1)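 Yeast served to express human transcription factors as GST fusions, which were then captured on glutathione beads and labelled with DNA barcodes. Pooled with a tag-only sample, they were incubated with 200 nmole of a 16-mer random double-stranded DNA library for 30 min at room temperature in Tris/NaCl/DTT/glycerol buffer, washed, crosslinked with 0.1% formaldehyde, ligated by proximity, amplified by PCR and sequenced. Dividing each hexamer's read frequency for a factor by its frequency for the tag-only sample gives the binding signal.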

The next assay deals with ETV5 (Homo sapiens, UniProt P41161 1-510). Conditions: protein: recombinant; tags: N-terminal GST; dsDNA, one strand shown. The method in brief:
as §1

In the next assay the target is HSF1 (Homo sapiens, UniProt Q00613 1-529). Conditions: protein: recombinant; tags: N-terminal GST; chain copies: 3; dsDNA, one strand shown. The method, boiled down:
as §1

The next assay addresses T2, SPIC (Homo sapiens, UniProt Q8N5J4 1-248).
T2 sequence: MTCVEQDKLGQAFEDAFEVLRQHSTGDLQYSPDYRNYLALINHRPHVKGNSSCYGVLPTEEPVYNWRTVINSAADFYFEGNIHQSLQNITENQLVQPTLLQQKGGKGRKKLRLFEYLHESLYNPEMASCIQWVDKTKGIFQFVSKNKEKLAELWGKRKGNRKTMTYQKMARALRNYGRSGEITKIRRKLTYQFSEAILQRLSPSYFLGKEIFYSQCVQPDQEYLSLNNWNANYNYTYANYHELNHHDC
Conditions: protein: recombinant; tags: N-terminal GST; dsDNA, one strand shown. The method, boiled down: as §1

For the next assay, the target named is ELF4 (Homo sapiens, UniProt Q99607 1-663). Conditions: protein: recombinant; tags: N-terminal GST; dsDNA, one strand shown. The method in brief:
as §1

The target in the next assay is T3, ELK4 (Homo sapiens, UniProt P28324-2 1-405).
T3 sequence: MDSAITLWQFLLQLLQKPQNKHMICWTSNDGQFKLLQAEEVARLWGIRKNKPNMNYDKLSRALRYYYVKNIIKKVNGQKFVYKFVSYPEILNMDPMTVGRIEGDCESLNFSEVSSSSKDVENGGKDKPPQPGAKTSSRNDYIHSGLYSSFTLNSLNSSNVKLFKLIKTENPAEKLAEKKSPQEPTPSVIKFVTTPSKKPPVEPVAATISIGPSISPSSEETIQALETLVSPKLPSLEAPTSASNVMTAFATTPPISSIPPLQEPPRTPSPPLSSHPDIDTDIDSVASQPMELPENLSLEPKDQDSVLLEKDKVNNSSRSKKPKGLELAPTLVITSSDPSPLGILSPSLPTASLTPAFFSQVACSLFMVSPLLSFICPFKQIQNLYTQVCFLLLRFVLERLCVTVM
Conditions: protein: recombinant; tags: N-terminal GST; dsDNA, one strand shown. The method in brief:
as §1

Another assay addresses T4, ETV2 (Homo sapiens, UniProt O00321 1-342).
T4 sequence: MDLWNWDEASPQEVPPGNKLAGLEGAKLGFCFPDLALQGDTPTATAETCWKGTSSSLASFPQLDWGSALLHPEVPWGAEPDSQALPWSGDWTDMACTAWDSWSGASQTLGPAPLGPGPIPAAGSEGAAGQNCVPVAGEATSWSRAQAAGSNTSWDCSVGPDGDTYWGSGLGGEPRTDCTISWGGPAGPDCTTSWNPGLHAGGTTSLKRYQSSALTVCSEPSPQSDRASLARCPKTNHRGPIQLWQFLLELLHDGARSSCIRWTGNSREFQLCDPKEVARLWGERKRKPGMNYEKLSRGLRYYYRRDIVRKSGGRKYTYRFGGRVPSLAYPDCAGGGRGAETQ
Conditions: protein: recombinant; tags: N-terminal GST; dsDNA, one strand shown. The method in brief: as §1

The next assay concerns the target T5, ELF3 (Homo sapiens, UniProt P78545 1-371).
T5 sequence: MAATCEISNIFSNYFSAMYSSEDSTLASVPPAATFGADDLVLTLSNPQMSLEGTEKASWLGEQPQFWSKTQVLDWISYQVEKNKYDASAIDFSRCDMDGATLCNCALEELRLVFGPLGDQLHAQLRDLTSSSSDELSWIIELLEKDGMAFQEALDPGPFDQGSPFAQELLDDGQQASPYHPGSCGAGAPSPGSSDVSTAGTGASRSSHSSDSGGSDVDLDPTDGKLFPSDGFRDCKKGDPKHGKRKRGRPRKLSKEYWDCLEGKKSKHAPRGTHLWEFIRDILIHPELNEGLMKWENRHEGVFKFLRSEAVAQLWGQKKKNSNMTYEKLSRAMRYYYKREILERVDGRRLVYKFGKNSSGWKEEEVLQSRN
Conditions: protein: recombinant; tags: N-terminal GST; dsDNA, one strand shown. The method, boiled down: as §1

For the next assay, the target named is CRX (Homo sapiens, UniProt O43186 1-299). Conditions: protein: recombinant; tags: N-terminal GST; dsDNA, one strand shown. The method in brief: as §1
Sequence of CRX (O43186 whole entry): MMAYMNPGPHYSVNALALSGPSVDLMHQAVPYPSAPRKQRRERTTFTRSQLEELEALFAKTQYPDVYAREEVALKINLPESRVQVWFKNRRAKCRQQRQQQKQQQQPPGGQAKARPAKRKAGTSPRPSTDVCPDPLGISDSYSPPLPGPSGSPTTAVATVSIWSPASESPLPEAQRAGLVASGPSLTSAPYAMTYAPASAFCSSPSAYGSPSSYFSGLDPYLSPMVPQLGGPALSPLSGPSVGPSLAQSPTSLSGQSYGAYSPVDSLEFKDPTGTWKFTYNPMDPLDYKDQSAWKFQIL
For a further assay, the target named is ETV1 (Homo sapiens, UniProt P50549 1-477). Conditions: protein: recombinant; tags: N-terminal GST; dsDNA, one strand shown. The method, boiled down: as §1
Sequence of ETV1 (P50549 whole entry): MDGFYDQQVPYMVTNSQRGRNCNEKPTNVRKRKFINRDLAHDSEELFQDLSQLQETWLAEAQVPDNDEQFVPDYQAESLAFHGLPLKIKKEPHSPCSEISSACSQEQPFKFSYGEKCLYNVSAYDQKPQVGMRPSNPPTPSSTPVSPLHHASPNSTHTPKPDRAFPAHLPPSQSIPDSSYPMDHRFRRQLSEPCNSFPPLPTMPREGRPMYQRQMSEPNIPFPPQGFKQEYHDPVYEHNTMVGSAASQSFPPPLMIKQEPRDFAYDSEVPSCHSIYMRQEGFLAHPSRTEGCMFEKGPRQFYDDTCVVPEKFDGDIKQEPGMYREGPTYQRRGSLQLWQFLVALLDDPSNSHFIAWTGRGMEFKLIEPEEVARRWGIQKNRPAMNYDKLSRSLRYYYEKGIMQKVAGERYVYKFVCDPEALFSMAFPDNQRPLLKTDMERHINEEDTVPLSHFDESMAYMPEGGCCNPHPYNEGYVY
The next assay deals with T6, ERF (Homo sapiens, UniProt P50548 1-548).
T6 sequence: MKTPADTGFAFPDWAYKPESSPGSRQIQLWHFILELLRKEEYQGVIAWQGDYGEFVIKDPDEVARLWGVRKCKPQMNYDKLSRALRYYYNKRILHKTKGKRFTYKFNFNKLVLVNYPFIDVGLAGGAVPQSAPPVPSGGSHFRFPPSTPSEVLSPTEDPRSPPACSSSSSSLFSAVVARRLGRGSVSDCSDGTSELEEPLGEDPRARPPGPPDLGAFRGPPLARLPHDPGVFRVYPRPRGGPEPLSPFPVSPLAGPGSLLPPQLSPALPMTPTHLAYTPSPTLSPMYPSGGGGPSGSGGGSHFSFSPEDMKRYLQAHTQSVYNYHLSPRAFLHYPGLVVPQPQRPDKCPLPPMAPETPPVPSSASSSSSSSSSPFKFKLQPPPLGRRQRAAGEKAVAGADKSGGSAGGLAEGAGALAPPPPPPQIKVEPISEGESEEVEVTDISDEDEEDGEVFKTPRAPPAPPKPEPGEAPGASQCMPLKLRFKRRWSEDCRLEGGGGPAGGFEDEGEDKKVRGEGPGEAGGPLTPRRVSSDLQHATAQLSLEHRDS
Conditions: protein: recombinant; tags: N-terminal GST; dsDNA, one strand shown. The method in brief: as §1

The next assay concerns the target T7, ETV3L (Homo sapiens, UniProt Q6ZN32 1-361).
T7 sequence: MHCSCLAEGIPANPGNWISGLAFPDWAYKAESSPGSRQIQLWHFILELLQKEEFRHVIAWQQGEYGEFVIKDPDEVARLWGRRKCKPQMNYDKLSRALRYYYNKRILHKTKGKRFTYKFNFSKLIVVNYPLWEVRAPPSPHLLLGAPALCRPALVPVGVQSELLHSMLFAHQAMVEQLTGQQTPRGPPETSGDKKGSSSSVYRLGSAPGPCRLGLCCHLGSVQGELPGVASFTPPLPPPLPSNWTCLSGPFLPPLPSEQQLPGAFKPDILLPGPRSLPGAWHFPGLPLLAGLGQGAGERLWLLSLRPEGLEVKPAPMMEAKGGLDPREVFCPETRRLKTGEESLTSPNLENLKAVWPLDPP
Conditions: protein: recombinant; tags: N-terminal GST; dsDNA, one strand shown. The method, boiled down: as §1

In the next assay the target is T8, ETS2 (Homo sapiens, UniProt P15036 1-469).
T8 sequence: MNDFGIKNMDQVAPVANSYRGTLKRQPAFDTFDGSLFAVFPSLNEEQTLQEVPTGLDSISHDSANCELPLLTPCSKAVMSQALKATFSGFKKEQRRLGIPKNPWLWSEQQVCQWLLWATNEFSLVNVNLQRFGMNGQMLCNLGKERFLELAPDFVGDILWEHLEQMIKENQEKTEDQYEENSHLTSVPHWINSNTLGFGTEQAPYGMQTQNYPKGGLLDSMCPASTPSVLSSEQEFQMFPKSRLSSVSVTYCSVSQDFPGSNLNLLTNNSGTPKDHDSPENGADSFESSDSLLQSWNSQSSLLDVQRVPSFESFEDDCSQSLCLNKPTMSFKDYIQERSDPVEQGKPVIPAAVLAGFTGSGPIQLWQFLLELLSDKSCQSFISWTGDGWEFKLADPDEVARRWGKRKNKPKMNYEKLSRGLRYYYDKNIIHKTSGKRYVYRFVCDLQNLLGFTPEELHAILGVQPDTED
Conditions: protein: recombinant; tags: N-terminal GST; dsDNA, one strand shown. The method, boiled down:
as §1

Another assay has as its target T9, SPDEF (Homo sapiens, UniProt O95238 1-335).
T9 sequence: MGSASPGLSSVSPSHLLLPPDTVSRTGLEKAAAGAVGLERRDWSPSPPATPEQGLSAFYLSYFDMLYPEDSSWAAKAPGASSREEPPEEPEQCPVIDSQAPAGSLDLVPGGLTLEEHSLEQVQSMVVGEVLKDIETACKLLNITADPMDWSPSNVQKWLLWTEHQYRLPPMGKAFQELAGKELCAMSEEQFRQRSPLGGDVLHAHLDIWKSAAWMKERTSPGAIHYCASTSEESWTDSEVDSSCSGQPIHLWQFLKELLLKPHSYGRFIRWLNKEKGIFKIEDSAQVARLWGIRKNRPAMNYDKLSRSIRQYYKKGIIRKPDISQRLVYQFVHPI
Conditions: protein: recombinant; tags: N-terminal GST; dsDNA, one strand shown. The method in brief: as §1

For a further assay, the target named is T10, ETV7 (Homo sapiens, UniProt Q9Y603 1-341).
T10 sequence: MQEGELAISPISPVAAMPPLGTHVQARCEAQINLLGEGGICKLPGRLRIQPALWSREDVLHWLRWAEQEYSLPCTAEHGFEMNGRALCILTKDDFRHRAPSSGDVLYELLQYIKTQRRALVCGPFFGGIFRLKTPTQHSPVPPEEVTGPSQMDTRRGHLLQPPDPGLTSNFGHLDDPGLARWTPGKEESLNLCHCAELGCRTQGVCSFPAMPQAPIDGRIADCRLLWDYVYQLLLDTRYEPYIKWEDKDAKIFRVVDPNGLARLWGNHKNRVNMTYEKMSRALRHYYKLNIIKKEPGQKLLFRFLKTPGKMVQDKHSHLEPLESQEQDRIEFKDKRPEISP
Conditions: protein: recombinant; tags: N-terminal GST; dsDNA, one strand shown. The method in brief: as §1

A further assay addresses T11, ELF5 (Homo sapiens, UniProt Q9UKW6-2 1-255).
T11 sequence: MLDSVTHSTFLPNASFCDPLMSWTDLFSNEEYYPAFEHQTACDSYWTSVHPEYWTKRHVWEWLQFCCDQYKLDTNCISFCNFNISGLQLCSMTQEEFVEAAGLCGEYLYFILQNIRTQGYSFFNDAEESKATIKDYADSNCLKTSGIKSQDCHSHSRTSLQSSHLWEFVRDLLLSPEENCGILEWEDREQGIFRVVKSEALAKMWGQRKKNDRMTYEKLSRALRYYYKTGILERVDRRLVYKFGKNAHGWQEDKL
Conditions: protein: recombinant; tags: N-terminal GST; dsDNA, one strand shown. The method in brief: as §1

The target in the next assay is T12, ETV3 (Homo sapiens, UniProt P41162-2 1-143).
T12 sequence: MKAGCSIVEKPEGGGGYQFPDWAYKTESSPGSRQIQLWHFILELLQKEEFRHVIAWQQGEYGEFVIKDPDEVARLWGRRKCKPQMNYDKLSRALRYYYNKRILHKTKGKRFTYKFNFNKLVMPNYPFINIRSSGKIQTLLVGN
Conditions: protein: recombinant; tags: N-terminal GST; dsDNA, one strand shown. The method, boiled down: as §1

The next assay deals with ETV6 (Homo sapiens, UniProt P41212 1-452). Conditions: protein: recombinant; tags: N-terminal GST; dsDNA, one strand shown. The method in brief: as §1
Sequence of ETV6 (P41212 whole entry): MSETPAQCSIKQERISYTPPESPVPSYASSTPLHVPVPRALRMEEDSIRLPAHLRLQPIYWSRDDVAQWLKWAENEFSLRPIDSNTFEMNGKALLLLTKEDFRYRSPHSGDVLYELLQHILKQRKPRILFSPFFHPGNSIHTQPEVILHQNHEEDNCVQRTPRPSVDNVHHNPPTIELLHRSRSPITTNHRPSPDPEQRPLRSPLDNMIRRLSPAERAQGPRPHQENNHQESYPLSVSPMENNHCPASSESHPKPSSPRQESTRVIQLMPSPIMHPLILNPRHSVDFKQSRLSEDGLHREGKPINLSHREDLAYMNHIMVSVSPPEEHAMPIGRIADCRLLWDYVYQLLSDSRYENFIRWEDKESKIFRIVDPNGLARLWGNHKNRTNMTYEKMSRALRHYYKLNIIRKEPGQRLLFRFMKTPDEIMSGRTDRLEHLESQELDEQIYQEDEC

The text below walks through data of article PMC7862700, “An all-to-all approach to the identification of sequence-specific readers for epigenetic DNA modifications on cytosine”.

Sequence of HSF1 (Q00613 whole entry): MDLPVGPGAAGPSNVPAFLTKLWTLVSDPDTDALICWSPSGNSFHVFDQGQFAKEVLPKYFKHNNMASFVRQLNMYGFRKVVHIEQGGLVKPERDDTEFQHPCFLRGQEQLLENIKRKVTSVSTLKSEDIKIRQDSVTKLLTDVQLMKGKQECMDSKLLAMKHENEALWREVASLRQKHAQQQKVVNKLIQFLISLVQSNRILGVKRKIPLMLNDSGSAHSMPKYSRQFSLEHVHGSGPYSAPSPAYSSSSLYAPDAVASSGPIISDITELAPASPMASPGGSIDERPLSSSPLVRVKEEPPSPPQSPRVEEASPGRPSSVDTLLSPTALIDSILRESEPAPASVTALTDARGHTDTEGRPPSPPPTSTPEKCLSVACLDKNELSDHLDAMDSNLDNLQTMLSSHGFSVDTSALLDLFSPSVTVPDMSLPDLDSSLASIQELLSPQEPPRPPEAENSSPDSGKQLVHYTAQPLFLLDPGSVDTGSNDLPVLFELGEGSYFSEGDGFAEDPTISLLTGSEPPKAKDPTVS
Sequence of ELF4 (Q99607 whole entry): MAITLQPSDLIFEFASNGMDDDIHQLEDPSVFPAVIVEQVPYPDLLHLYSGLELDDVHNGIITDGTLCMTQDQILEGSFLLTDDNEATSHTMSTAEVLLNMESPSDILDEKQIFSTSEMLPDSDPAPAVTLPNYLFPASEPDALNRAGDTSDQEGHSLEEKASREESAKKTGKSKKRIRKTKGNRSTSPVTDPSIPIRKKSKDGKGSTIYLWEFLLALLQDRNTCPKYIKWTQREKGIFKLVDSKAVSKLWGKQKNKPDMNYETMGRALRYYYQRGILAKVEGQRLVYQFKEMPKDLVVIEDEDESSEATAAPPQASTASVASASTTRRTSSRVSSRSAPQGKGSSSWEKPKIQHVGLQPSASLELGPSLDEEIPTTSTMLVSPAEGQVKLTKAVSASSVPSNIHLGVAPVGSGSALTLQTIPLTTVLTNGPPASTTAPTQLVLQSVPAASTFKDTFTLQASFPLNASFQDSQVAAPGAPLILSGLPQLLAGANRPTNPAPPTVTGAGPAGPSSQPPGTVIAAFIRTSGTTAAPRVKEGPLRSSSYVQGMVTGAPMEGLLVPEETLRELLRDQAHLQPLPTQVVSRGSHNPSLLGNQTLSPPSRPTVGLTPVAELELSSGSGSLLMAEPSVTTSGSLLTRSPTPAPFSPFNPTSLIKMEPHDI
Sequence of ETV5 (P41161 whole entry): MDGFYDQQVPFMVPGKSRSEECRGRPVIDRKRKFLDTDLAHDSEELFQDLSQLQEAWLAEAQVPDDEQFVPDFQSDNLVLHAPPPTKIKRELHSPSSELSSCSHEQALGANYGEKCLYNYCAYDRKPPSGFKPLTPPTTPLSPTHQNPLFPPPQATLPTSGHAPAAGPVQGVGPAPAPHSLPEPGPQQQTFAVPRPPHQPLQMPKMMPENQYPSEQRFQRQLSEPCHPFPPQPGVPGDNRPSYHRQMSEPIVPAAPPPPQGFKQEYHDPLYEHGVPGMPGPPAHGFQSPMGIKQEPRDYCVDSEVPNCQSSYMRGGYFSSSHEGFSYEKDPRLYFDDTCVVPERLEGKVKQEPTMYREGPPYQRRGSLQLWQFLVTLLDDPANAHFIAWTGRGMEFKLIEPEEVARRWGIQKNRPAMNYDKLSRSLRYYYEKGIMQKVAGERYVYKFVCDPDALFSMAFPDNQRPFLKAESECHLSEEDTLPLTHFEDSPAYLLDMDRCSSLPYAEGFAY

For TCCATA, the binding signal with FEV was 1.21 fold enrichment (6-mer frequency, TF over GST control); with ETV5, 1.3 fold enrichment (6-mer frequency, TF over GST control); with HSF1, 1.44 fold enrichment (6-mer frequency, TF over GST control); in the assay with SPIC, 1.3 fold enrichment (6-mer frequency, TF over GST control); with ELF4, 1.2 fold enrichment (6-mer frequency, TF over GST control); with ELK4, 1.25 fold enrichment (6-mer frequency, TF over GST control). The binding signal in the assay with ETV2 is 1.19 fold enrichment (6-mer frequency, TF over GST control); in the assay with ELF3 it was 1.11 fold enrichment (6-mer frequency, TF over GST control); with CRX, 1.48 fold enrichment (6-mer frequency, TF over GST control); with ETV1, 1.32 fold enrichment (6-mer frequency, TF over GST control); with ERF it was 1.37 fold enrichment (6-mer frequency, TF over GST control); with ETV3L, 1.27 fold enrichment (6-mer frequency, TF over GST control). Besides, the binding signal with ETS2 was 1.25 fold enrichment (6-mer frequency, TF over GST control); in the assay with SPDEF, 1.27 fold enrichment (6-mer frequency, TF over GST control); with ETV7 it was 1.14 fold enrichment (6-mer frequency, TF over GST control); with ELF5, 1.22 fold enrichment (6-mer frequency, TF over GST control); with ETV3, 1.22 fold enrichment (6-mer frequency, TF over GST control); with ETV6 it was 1.27 fold enrichment (6-mer frequency, TF over GST control).
